Screens from PubChem.
USP10 block – inhibitors of human USP10 deubiquitinase | actives 1.1% (n = 47,000) | inhibition, % at 20 µM | purified USP10, Ub-rhodamine fluorescence, 60 min | Ubiquitin carboxyl-terminal hydrolase 10 (Homo sapiens), Q14694
Target sequence (Q14694 whole entry, looked up): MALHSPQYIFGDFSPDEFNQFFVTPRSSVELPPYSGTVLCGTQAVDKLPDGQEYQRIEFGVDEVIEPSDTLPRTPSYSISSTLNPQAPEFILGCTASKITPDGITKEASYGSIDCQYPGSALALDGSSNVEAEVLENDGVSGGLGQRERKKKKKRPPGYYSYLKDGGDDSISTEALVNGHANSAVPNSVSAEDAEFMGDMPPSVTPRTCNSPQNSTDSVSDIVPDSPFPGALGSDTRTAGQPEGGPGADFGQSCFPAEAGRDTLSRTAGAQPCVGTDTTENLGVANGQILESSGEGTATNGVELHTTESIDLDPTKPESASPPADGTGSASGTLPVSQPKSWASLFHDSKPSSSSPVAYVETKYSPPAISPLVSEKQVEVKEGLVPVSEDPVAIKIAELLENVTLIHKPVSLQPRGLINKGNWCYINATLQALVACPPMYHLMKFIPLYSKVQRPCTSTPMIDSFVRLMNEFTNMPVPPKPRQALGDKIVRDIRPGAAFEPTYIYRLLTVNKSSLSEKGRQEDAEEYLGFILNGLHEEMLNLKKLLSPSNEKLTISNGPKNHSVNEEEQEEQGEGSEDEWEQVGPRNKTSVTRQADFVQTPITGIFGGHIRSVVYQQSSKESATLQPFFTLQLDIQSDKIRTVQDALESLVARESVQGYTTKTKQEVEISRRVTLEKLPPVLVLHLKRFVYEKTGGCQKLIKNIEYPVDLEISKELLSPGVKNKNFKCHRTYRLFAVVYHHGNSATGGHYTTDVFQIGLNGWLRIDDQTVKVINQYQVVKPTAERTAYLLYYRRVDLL
USP8 inh – inhibitors of human USP8 deubiquitinase | Ubiquitin carboxyl-terminal hydrolase 8 (Homo sapiens), P40818 | AID 1645853, 2021 | inhibition, % at 20 µM | purified USP8, Ub-rhodamine cleavage fluorescence, 30 min | actives 4.2% (n = 47,000)
OTUD3 inh – inhibitors of human OTUD3 deubiquitinase | OTU domain-containing protein 3 (Homo sapiens), Q5T2D3 | purified OTUD3, Ub-rhodamine fluorescence, 2 h | inhibition, % at 25 µM | actives 0.7% (n = 47,000) | AID 1645858, 2021
USP7 block – inhibitors of human USP7 deubiquitinase; Ubiquitin carboxyl-terminal hydrolase 7 (Homo sapiens), Q93009; purified USP7, Ub-rhodamine cleavage fluorescence; inhibition, % at 20 µM; actives 0.3% (n = 47,000)
USP28 block – inhibitors of human USP28 deubiquitinase | Ubiquitin carboxyl-terminal hydrolase 28 (Homo sapiens), Q96RU2 | inhibition, % at 25 µM | purified USP28, Ub-rhodamine cleavage fluorescence, 30 min | actives 3% (n = 47,000) | AID 1645857, 2021
UCHL1 inh – inhibitors of human UCHL1 deubiquitinase; actives 0.2% (n = 47,000); inhibition, % at 20 µM; purified UCHL1, Ub-rhodamine cleavage fluorescence
A number is an active result; i = inactive; nt = not tested or not shown. This is a sample that favours compounds with a hit; in the whole collection about 6.8% have one here. Rule as the data show it: active = inhibition above about 30%; inactive = the rest.

SMILES | USP10 block | USP8 inh | OTUD3 inh | USP7 block | USP28 block | UCHL1 inh
COc1ccc(NC(=O)c2ccc(-n3nnnc3SC)cc2)cc1Cl | i | i | 87 | i | i | i
O=C1N[C@@H]2CN(C(=O)c3ccc4ccccc4c3)CC[C@H]2CO1 | i | i | i | i | i | i
CCOc1ccc2nc(NCCc3ccc(Cl)cc3Cl)sc2c1 | i | i | i | i | 44 | i
CC(C)Cc1cc(-c2nnc3sc(-c4ccco4)nn23)n[nH]1 | i | 35 | 41 | i | 39 | i
COc1ccc(NC(=O)c2[nH]nc3c2COc2ccccc2-3)c(OC)c1 | i | 59 | i | i | i | i
COC(=O)Nc1cccn(Cc2c(Cl)cccc2Cl)c1=O | 50 | 93 | 81 | i | 88 | i
Oc1ccc2c3c1[C@@H](O)C1OC1[C@]31Oc3cccc4c3[C@](C=C[C@@H]4O)(O2)O1 (some centres undefined) | i | i | i | i | i | i
Cc1ccccc1C(CC(=O)Nc1ccc2c(c1)OCO2)n1cccc1 (centres undefined) | i | i | i | i | i | i
Cn1c(SCC(=O)c2ccc3c(c2)OCCCO3)nnc1-c1ccc2ccccc2c1 | i | i | i | i | 31 | i
O=C(/C=C/c1ccco1)c1cccc([N+](=O)[O-])c1 | 32 | 50 | 47 | nt | 46 | i
NS(=O)(=O)c1ccc(NC(=O)c2ccc3c(c2)CC(c2ccccc2)OC3=O)cc1 (centres undefined) | i | i | i | i | i | i
CCOC(=O)C1CCN(C(=O)c2ccc3c(c2)NC(=O)C2CCCN32)CC1 (centres undefined) | i | 93 | i | i | i | i
Cc1ccccc1NC(=O)Cn1c(C)cc(=O)n2nc(C3CCCCC3)nc12 | i | i | i | i | i | i
Cc1cccc(NS(=O)(=O)c2ccc(C)c(C(=O)N3CCCc4ccccc43)c2)c1 | i | i | i | i | i | i
O=C(Nc1ccc(N2CCN(C3CCCCC3)C2=O)nc1)c1ccncc1 | i | i | i | i | i | i
COc1ccc(CCNC(=O)c2ccc(CSc3nc4ccncc4[nH]3)cc2)cc1OC | i | i | i | i | 34 | i
Cc1nn(Cc2ccccc2)c2sc(C(=O)Nc3nc4ccccc4[nH]3)cc12 | i | 84 | i | i | i | i
CC(C)[C@@](O)(C(=O)OC[C@@H]1CCN2CCC[C@@H]12)[C@@H](C)O | i | i | i | i | i | i
Cn1c(O)c(C2=Nc3ccccc3SC(c3ccc(Cl)cc3)C2)c(=O)n(C)c1=O (centres undefined) | i | i | i | i | i | i
Cc1ccc(NC(=O)Cc2nnc3c(-c4nc(C5CC5)no4)cccn23)c(C)c1 | i | 64.6 | i | i | i | i
O=C(NCCc1ccc(F)cc1)N1C[C@H]2C[C@H]3[C@@](CNS3(=O)=O)(C1)O2 | i | i | i | i | i | i
O=C(NC1CCCC1)c1ccc(-c2ccc(S(=O)(=O)NCc3ccccc3)cc2)cc1 | i | 45 | i | i | i | i
COc1ccc2c(C)c(CC(=O)N[C@@H](Cc3c[nH]c4ccccc34)C(=O)O)c(=O)oc2c1C | i | i | i | i | i | i
CCc1ccc(NC(=O)Cc2nnc(-c3ccc4ncccc4c3)o2)cc1 | i | 51.3 | i | i | i | i
O=C(Nc1nc2c(ccc3ccccc32)s1)c1cccc(Br)c1 | i | 36 | i | i | i | i
SMILES | USP10 block | USP8 inh | OTUD3 inh | USP7 block | USP28 block | UCHL1 inh
COc1ccc(N(C)S(=O)(=O)c2cccc(C(=O)OC(C)C(=O)Nc3cccc(C(C)=O)c3)c2)cc1 (centres undefined) | i | i | i | i | i | i
O=C(COC(=O)CCc1nc2ccccc2[nH]c1=O)Nc1ccc([N+](=O)[O-])cc1 | i | 80.9 | i | i | i | i
CC(=O)Nc1ccc(NC(=O)c2ccc3c(c2)CC(c2ccccc2)OC3=O)cc1 (centres undefined) | i | 34 | i | i | i | i
COc1ccc2c(C)c(CC(=O)N[C@@H](Cc3c[nH]c4ccc(O)cc34)C(=O)O)c(=O)oc2c1C | i | 45 | i | i | i | i
Cc1ccc(OC(C)C(=O)Nc2ccc3nsnc3c2)cc1C (centres undefined) | i | 45 | i | i | i | i
COc1ccc(C(=O)O)cc1S(=O)(=O)N1CCCc2ccccc21 | i | 80 | i | i | i | i
Cc1cccc(COc2ccc(C3CC(=O)Nc4nc(C)[nH]c(=O)c43)cc2)c1 (centres undefined) | i | i | i | i | i | i
c1ccc(CCNc2nn3c(-c4cccnc4)cnc3s2)nc1 | i | i | i | i | i | i
Cc1cc(F)ccc1NC(=O)C1CCN(c2cnc(N3CCCCC3)nc2)CC1 | i | 31 | i | i | 33 | i
O=C(c1ccc(F)cc1Cl)N(c1ccccn1)C1CCCCC1 | i | i | i | i | i | i
Cc1nc2ccccn2c1C1(O)C(=O)Nc2c(Cl)cc(Cl)cc21 (centres undefined) | i | 87.6 | i | i | i | i
CC(=O)c1cccc(NC(=O)C(C)OC(=O)c2cc3ccccc3[nH]2)c1 (centres undefined) | i | i | 33.1 | i | 35.9 | i
O=C(Nc1ccccc1F)c1cncc(NS(=O)(=O)c2ccccc2)c1 | i | i | i | i | i | i
O=C(NCCN1CCOCC1)c1cc(-c2ccc(Br)cc2)nc2ccccc12 | i | i | i | i | i | i
COc1ccccc1NC(=O)CSC1=NC2(CCCCC2)Nc2ccccc21 | i | 84 | i | i | i | i
CCOc1cc(N2CCOCC2)c(OCC)cc1NC(=O)COC(=O)c1ccc2ncsc2c1 | i | i | i | i | i | i
Cc1nn(C)c(C)c1CC(=O)Nc1nnc(C2CCCCC2)s1 | i | i | i | i | 41 | i
Cn1c(NC(=O)C2CCCCC2)c(-c2cccs2)c(=O)c2ccccc21 | i | i | i | i | i | i
COc1ccc(NC(=O)COc2cccc3c2CCN(Cc2cccnc2)C3=O)c(OC)c1 | i | i | i | i | i | i
Cc1cccc(S(=O)(=O)Nc2ccc(-c3nc4ccc(C)cc4s3)cc2)c1 | i | i | i | i | i | i
Cc1ccc(NC2c3ccccc3C(=O)N2c2ccccn2)cc1 (centres undefined) | i | i | i | i | i | i
O=C(NCCn1cnc2cc(C(=O)N3CCCC3)ccc21)Nc1cccc(F)c1 | i | i | i | i | i | i
O=C(NCc1ccc(-c2nc3cnccc3o2)cc1)c1cc2ccccc2o1 | i | i | i | i | i | i
